Measured values from PubChem BioAssay (NCI).
Compounds without any hit were thinned out: in the full panel of roughly 83,000, 20% have a hit.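 96-well plates, one dose, 48 hours. Percent growth reported; active if below 10.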 The source made the active and inactive calls.

tested on: SNB-19 CNS; assay: NCI-60 one-dose screen, 48 h (100 = growth as untreated, 0 = no growth, -100 = all killed); conditions: 10 µM unless noted
Protocol: Growth inhibition of the SNB-19 human tumor cell line is measured as a screen for anti-cancer activity. Cells are grown in 96 well plates and exposed to the test compound for 48 hours. Compounds are tested at a single concentration, which is 10^-5 M for most compounds. The reported endpoint is percent growth (GI% or GIPRCNT), where numbers from 0 - 100% represent growth inhibition, and numbers from -100% - 0 represent cell death. For example, a value of 40 represents 60% growth inhibition. A value of 0 means no net growth occurred over the course of the experiment. A value of -40 indicates 40% of cells at the beginning of the experiment died by the end of the experiment. A value of -100 means all cells are dead at the end of the experiment.
NCI-60 Human Tumor Cell Lines Screen was performed using the standard one-dose NCI protocol, which is described in more detail at https://dtp.cancer.gov/discovery_development/nci-60/default.htm.
Compounds with GIPRCNT values below 10 were considered active. Activity score was based on GIPRCNT using the following formula: […]
Score is 0 for GIPRCNT values of 100 or above, 50 for GIPRCNT values of 0, and 100 for GIPRCNT values of -100.

Q: Which growth does the source give for `COc1cccc(/C=C2\SC(=Nc3ccc(NC(C)=O)cc3)NC2=O)c1OC` here?
A: Its growth is 97.7% (inactive).

Q: `FC(F)(F)Oc1ccc2nc3nc4ccc[nH]c4cc3c2c1` was tested. Which growth did it give?
A: Its growth is 58.3% (inactive).

Q: How did the growth turn out when `COc1cc2nc(N3CCCC3)nc(NCC3CCCCC3)c2cc1OC` was run?
A: The growth was 82.9% (inactive).

Q: For `CC(=O)c1nc2ccccc2n1CC(=O)c1cccc(Cl)c1`, which growth is on record?
A: Its growth is 24.1% (inactive).

Q: With `Cc1ccc(OC(=O)c2ccc(Cl)cc2)cc1` as the compound, how does the growth read?
A: The growth was 103% (inactive).

Q: With `COc1cc(/C=C/c2cc(/C=C/c3ccc(O)c(OC)c3)n(-c3c(Cl)cccc3Cl)c(=O)n2)ccc1O` as the compound, how does the growth read?
A: The growth was 34.1% (inactive).

Q: For `CSc1nc(NCc2ccccc2)c(C#N)c(-c2cccc([N+](=O)[O-])c2)n1`, which growth is on record?
A: Its growth is 94.9% (inactive).

Q: With `O=C1NC(=Nc2ccc(O)cc2)S/C1=C\c1cccc(Cl)c1` as the compound, how does the growth read?
A: The growth was 73.5% (inactive).

Q: Which growth does the source give for `CCCCn1cnc2c(Sc3c([N+](=O)[O-])ncn3C)nc(N)nc21` here?
A: Its growth is 96.3% (inactive).

Q: For `COc1cccc(Nc2nc(SC)nc(-c3cccc([N+](=O)[O-])c3)c2C#N)c1`, which growth is on record?
A: The growth was 67.2% (inactive).

Q: For `COc1cccc2c1C(=O)c1c(O)c3c(c(O)c1C2=O)C[C@](O)(C(=O)CO)C[C@H]3O[C@@H]1C[C@@H](NC(=O)CCCN(C)C2(c3ccc(F)cc3)CC3CCC2C3)[C@H](O)[C@@H](C)O1` (stereo not given in full), which growth is on record?
A: Its growth is -66% (active).

Q: With `O=C(CN(C(=O)Cn1c(=O)n2nnnc2c2ccccc21)c1ccccc1C(F)(F)F)Nc1ccc(C(F)(F)F)cc1` as the compound, how does the growth read?
A: Its growth is 95.6% (inactive).

Q: For `C=C1c2nc3ccccc3n2C=C(c2cccc(Cl)c2)N1Cc1ccc(OC)cc1`, which growth is on record?
A: Its growth is 20.4% (inactive).

Q: `COc1cccc(C2=NN3C(C2)c2cc(Br)cc(OC)c2OC32CCN(Cc3ccccc3)CC2)c1` (stereo not given) was tested. Which growth did it give?
A: Its growth is 101% (inactive).

Q: How did the growth turn out when `COc1cccc(-c2nc3sccn3c2-c2ccnc(NCCCNS(=O)(=O)c3c(Cl)cccc3Cl)c2)c1` was run?
A: The growth was 78.7% (inactive).

Q: Which growth does the source give for `COc1ccc(Nc2c3c4c(cccc4[nH]c2=O)C(=O)c2ccccc2-3)cc1` here?
A: Its growth is 25.8% (inactive).

Q: `c1ccc(Cn2cc(-c3nc4ccccc4s3)c3cccnc32)cc1` was tested. Which growth did it give?
A: The growth was 110% (inactive).

Q: With `COc1ccc(S(=O)(=O)N2CCCCC2)cc1NC(=O)c1[nH]c(C)c2c1CCCCC2=O` as the compound, how does the growth read?
A: Its growth is 36.1% (inactive).

Q: How did the growth turn out when `COc1ccc(/C=C/c2nc(-c3n[nH]c(=O)n3-c3ccccc3)c3ccccc3n2)cc1` was run?
A: Its growth is 96.7% (inactive).

Q: `N#Cc1c(-c2ccc(Cl)cc2)nc(N=Nc2c(O)[nH]c3ccc(Cl)cc23)nc1N1CCOCC1` was tested. Which growth did it give?
A: The growth was 101% (inactive).

Q: `COc1cc(-c2nn(-c3ccc(C(=O)O)cc3)cc2C(=O)O)ccc1O` was tested. Which growth did it give?
A: The growth was 58.4% (inactive).

Q: How did the growth turn out when `O=[N+]([O-])c1ccc(Nc2nc(NCCN3CCOCC3)ncc2[N+](=O)[O-])cc1` was run?
A: Its growth is 83.9% (inactive).

Q: `Cc1cc(C)nc(SC2=C(Nc3cccc(Cl)c3C)C(=O)N(Cc3ccccc3)C2=O)n1` was tested. Which growth did it give?
A: Its growth is 71.9% [30 µM] (inactive).

Q: For `COc1cc(C(=O)Oc2ccccc2OC(=O)c2cc(OC)c(OC)c(OC)c2)cc(OC)c1OC`, which growth is on record?
A: The growth was 97% (inactive).

Q: Which growth does the source give for `CC(C)CC1C(=O)N2CCC[C@H]2C2(O)O[C@](NC(=O)C3C=C4c5cccc6[nH]c(Br)c(c56)C[C@H]4N(C)C3)(C(C)C)C(=O)N12` (stereo not given in full) here?
A: The growth was 69.9% (inactive).

Q: With `COc1ccc(-n2nc(C)c3c(Oc4ccc(NC(=O)Nc5c(Cl)cccc5Cl)cc4)ncnc32)cc1` as the compound, how does the growth read?
A: Its growth is 98.5% (inactive).

Q: `CCCCCCN(CCCCCC)C(=N)c1ccnc2ccccc12` was tested. Which growth did it give?
A: The growth was 84.1% (inactive).

Q: `O=C(O)c1ccc(N=CC(=O)c2ccc(-c3ccccc3)cc2)cc1` was tested. Which growth did it give?
A: The growth was 101% (inactive).

Q: `C=C(C)C(=O)Nc1ccc(NC(C)C)cc1` was tested. Which growth did it give?
A: Its growth is 105% (inactive).

Q: With `O=C(Cn1cccc(Nc2ccccc2)c1=O)Nc1ccccc1` as the compound, how does the growth read?
A: The growth was 97.1% (inactive).

Q: Which growth does the source give for `Cc1cc2nc(NC(=O)CN3CCN(CCN4C(=O)c5cccc6cccc(c56)C4=O)CC3)sc2cc1C` here?
A: Its growth is 75.3% (inactive).

Q: Which growth does the source give for `C#CCOc1ccc2ncnc(N3CCN(C(=O)CCl)CC3)c2c1` here?
A: Its growth is 95.9% [8.25 µM] (inactive).

Q: For `Cc1ccc2c(C(C[N+](=O)[O-])c3ccco3)c(-c3ccccc3)[nH]c2c1` (stereo not given), which growth is on record?
A: The growth was 38.5% (inactive).

Q: How did the growth turn out when `Clc1ccc2c(NCCCCNc3nc(N4CCOCC4)nc4ccccc34)ccnc2c1` was run?
A: The growth was 14.7% (inactive).

Q: With `CCn1c(O)c(/C=N/NC(=O)C(C)c2ccc(CC(C)C)cc2)sc1=S` (stereo not given) as the compound, how does the growth read?
A: The growth was 37.5% (inactive).

Q: For `N#CCCN=Nc1c(O)[nH]c2ccc([N+](=O)[O-])cc12`, which growth is on record?
A: Its growth is 100% (inactive).

Q: How did the growth turn out when `CC(=O)c1cc2c(N)c(C(=O)Nc3ccccc3)sc2nc1C` was run?
A: Its growth is 68.4% (inactive).

Q: For `COC(=O)[C@]12CCC(C)(C)C[C@H]1[C@H]1C(=O)C[C@@H]3[C@@]4(C)c5c([nH]c6ccccc6c5=O)C(C)(C)[C@@H]4CC[C@@]3(C)[C@]1(C)CC2`, which growth is on record?
A: The growth was 75.3% (inactive).

Q: Which growth does the source give for `CCN1CCN(c2nc(NCCNc3ccnc4cc(Cl)ccc34)c3ccccc3n2)CC1` here?
A: Its growth is 14.4% (inactive).

Q: How did the growth turn out when `C#CC(F)(F)[C@]1(O)CC[C@H]2[C@@H]3CCC4=CC(=O)CCC4=C3[C@@H](c3ccc(C4CC4)cc3)C[C@@]21C` was run?
A: Its growth is 46.1% (inactive).
